# Shown are actives, neighbours in structure and some others; about 0.43% of the full set was active somewhere.
# GLA spleen mod: inhibitors or activators of human alpha-galactosidase in spleen homogenate; human spleen homogenate, 4MU-alpha-Gal fluorescence, 40 min; Potency, µM (series often up to 80 µM), without a hit: top-dose activity change, negative = inhibition, usual class: inhibitors; 240,000 tested, 0.008% active;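 further: potency means the concentration at half of the fitted maximal effect; 0% = enzyme with vehicle and -100% = no enzyme basal signal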
# Target sequence (P06280 32-429 limits assumed): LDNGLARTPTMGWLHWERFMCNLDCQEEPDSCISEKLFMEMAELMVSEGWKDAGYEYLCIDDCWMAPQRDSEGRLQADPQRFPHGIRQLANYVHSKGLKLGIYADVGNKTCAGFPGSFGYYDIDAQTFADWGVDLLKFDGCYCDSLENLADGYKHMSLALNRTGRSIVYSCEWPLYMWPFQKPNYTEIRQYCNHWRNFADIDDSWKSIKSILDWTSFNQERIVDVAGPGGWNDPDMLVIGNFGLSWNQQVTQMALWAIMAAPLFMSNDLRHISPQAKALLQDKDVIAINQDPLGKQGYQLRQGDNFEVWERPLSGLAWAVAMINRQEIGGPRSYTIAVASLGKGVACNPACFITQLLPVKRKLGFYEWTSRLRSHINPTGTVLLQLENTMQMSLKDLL
#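 Human spleen homogenate (1 ug) was the enzyme source, with 4-methylumbelliferyl-alpha-D-galactopyranoside (1 mM final) in pH 5.0 citrate buffer with 0.01% Tween-20. Compounds were titrated; after 40 min at 37C, NaOH/glycine stop, 4-MU fluorescence read; AC50 from Hill fits.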
# GAA glycogen mod: inhibitors or activators of human alpha-glucosidase glycogen cleavage. recombinant GAA, glycogen substrate, Amplex Red glucose oxidase fluorescence. Potency, µM (titrated, usually from 76.4 µM), inactives show top-dose activity change, negative = inhibition, actives largely listed as inhibitors. 300,000 tested, 0.38% active. AID 2100;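 further: potency means the concentration at half of the fitted maximal effect; 0% = full enzyme reaction and -100% = no-enzyme basal signal; the screen sought inhibitors and activators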
#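 Natural-substrate format: glycogen cleavage by 4 nM human enzyme, glucose read by Amplex Red coupling (Ex 573, Em 610 nm). Normalized to enzyme and no-enzyme controls.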
# GLA inh pH 4.5: inhibitors of human alpha-galactosidase A at pH 4.5; P06280; purified enzyme, 4-MU-alpha-Gal fluorescence, pH 4.5; activity change, negative = inhibition, % at 105 µM; 230,000 tested, under 10 active; AID 1467;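 further: 0% = full activity with enzyme and -100% = basal without enzyme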
# GAA spleen mod: lysosomal alpha-glucosidase (human) modulation | 240,000 tested, 0.006% active | P10253 | human spleen homogenate, 4-MU-alpha-glucoside fluorescence | Potency, µM (series often up to 79.9 µM), for inactives: top-dose activity change, negative = inhibition, actives largely listed as inhibitors;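 further: potency means the concentration at half of the fitted maximal effect; 0% = enzyme with vehicle and -100% = no enzyme basal signal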
#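 Human spleen homogenate (1 ug) with 4-methylumbelliferyl-alpha-D-glucopyranoside (1 mM final) in 50 mM citrate/phosphate pH 5.0, 0.01% Tween-20; 40 min at 37 C. Stopped at pH 10; 4-MU fluorescence Ex 365/Em 440 nm; AC50 by Hill fit.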
# GAA inhib: alpha-glucosidase (human) inhibition; 200,000 tested, 0.005% active; purified human GAA, 4-MU-alpha-glucoside fluorescence; Potency, µM (doses to about 76.9 µM), without a hit: top-dose activity change, negative = inhibition, actives largely listed as inhibitors;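 further: potency means the concentration at half of the fitted maximal effect; plate controls were uninhibited enzyme wells for no effect and no-enzyme background for full effect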
#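 Human enzyme at 4 nM with 400 uM 4-methylumbelliferyl-alpha-D-pyranoside, citrate/phosphate buffer pH 5.0, 0.005% Tween-20, 20 min at room temperature. Compounds up to 77 uM. 4-MU fluorescence (Ex 365/Em 440) read after NaOH/glycine stop; AC50 from Hill fit.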
# N370S GC mod: inhibits or activates N370S mutant glucocerebrosidase. 330,000 tested, 0.092% active. AID 2101. P04062. Potency, µM (highest dose often 59.4 µM), for inactives: top-dose activity change, negative = inhibition, most hits filed as inhibitors. N370S GC spleen homogenate, 4MU-glucoside fluorescence;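 further: potency means the concentration at half of the fitted maximal effect; 0% = full enzyme activity and -100% = no enzyme basal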
# An asterisk follows results filed as active; u = inconclusive; x = not tested or not shown; ! = not active in a repeat; [ ] = dose if it differs, or a comment. The call rests on the fitted dose curve; in most records, active means well fitted curve in the direction sought with a large enough effect; inconclusive means small, poorly fitted or top-dose-only effect, or another doubt; inactive means no such curve, though single readings can be large; an effect the other way counts as inactive or inconclusive.
SMILES,GLA spleen mod,GAA glycogen mod,GLA inh pH 4.5,GAA spleen mod,GAA inhib,N370S GC mod
Oc1ccc2cc(SSc3ccc4cc(O)ccc4c3)ccc2c1,15%,x,x,8%,x,11%
Cc1ccc(Nc2c(-c3c[nH]c4ccccc34)nc3ccccn23)cc1,x,4.5µM*,x,x,x,x
Cc1nc(NS(=O)(=O)c2ccccc2)sc1NC(=O)OC(C)C,-3%,28µM*,8,-7%,4%,1%
C=CCc1cccc(C2C(C)CCC3C(=O)N4C(Cc5c([nH]c6ccccc56)C4c4cc(OC)c(OC)c(OC)c4)C(=O)N32)c1 (stereo not drawn),3%[17.5 µM],x,x,-1%[17.4 µM],x,-2%[12.8 µM]
O=C(NCc1ccccc1Cl)c1ccc(CS(=O)(=O)c2ccc(Br)cc2)o1,x,45µM*,x,x,x,x
C/C=C(\C=C\[C@@H](C)C/C=C/CC/C=C/C=C\C[C@@H](OC)/C(C)=C\C=C(C)C)CC(=O)O,-12%,x,x,2%,x,-5%
O=C1C=CC2=C3c4cc(O)c(O)cc4C[C@@]3(O)COC2=C1,3%,x,2,5%,x,-8%
Cc1ccc(NCc2n[nH]c(=S)n2-c2cccc(Cl)c2)cc1,-7%,u,16,-3%,1%,22%
Cc1ccn2c(Nc3ccccc3C)c(-c3ccccn3)nc2c1,0%,4µM*,0,-5%,0%,-16%

# Source: PubChem
